# Results filed as inconclusive are left out. Active and inactive are the calls of the source. The calls were made as follows: active = hit-call score of the fitted dose curve at least 0.9, where 1 is the maximum; inconclusive = response in the unintended direction; inactive = score below 0.9.
# Tests used:
# [1] = target: human Protein Phosphatase, Mg2+/Mn2+ Dependent 1A (PPM1A), PPM1A (gene 5494) (UniProt P35813); assay: NVS_ENZ_hPPM1A: NovaScreen (NVS) Enzymatic Assay for human Protein Phosphatase, Mg2+/Mn2+ Dependent 1A (PPM1A) (AID 2283198)
# human Protein Phosphatase, Mg2+/Mn2+ Dependent 1A (PPM1A), PPM1A (gene 5494), sequence (P35813 whole entry, looked up): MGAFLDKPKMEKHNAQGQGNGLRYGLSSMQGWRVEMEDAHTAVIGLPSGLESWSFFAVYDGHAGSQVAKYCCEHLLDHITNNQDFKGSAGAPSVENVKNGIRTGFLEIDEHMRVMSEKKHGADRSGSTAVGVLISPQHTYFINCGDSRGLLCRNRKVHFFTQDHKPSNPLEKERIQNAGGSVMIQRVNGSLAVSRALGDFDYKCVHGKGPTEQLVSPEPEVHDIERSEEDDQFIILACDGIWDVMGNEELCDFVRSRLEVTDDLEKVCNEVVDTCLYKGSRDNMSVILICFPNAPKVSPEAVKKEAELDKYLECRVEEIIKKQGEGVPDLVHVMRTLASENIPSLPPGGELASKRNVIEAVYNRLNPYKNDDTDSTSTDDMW
# Summary of the method: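 Cell-free recombinant PPM1A phosphatase assay with fluorescent substrate, read 1 h after dosing by electrophoretic mobility shift. Chemicals screened in duplicate at 25 uM, then in concentration-response up to 50 uM; loss of activity versus DMSO.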
# [2] = target: human Protein Tyrosine Phosphatase Non-receptor Type 1 (PTPN1), PTPN1 (gene 5770) (UniProt P18031); assay: NVS_ENZ_hPTPN1: NovaScreen (NVS) Enzymatic Assay for human Protein Tyrosine Phosphatase Non-receptor Type 1 (PTPN1) (AID 2283201)
# human Protein Tyrosine Phosphatase Non-receptor Type 1 (PTPN1), PTPN1 (gene 5770), sequence (P18031 whole entry, looked up): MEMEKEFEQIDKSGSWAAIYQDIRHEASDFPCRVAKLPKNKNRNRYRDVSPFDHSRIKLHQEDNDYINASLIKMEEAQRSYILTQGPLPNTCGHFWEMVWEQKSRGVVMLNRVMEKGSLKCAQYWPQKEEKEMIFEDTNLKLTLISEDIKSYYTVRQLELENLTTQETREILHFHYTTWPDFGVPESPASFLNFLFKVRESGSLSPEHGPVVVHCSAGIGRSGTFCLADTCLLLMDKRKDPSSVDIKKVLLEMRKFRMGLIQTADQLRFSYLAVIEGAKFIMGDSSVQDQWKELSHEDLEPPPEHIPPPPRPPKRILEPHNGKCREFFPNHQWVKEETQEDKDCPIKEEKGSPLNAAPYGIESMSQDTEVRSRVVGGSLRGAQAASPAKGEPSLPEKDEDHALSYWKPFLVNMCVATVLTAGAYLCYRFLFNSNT
# Summary of the method: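 Cell-free fluorogenic-substrate activity assay on recombinant enzyme, read 1.33 h after dosing by fluorescence and electrophoretic mobility shift; loss of signal vs DMSO baseline. Primary screen in duplicate at 25 uM, hits then run in concentration-response up to 50 uM.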
# [3] = target: Tyrosine-protein phosphatase non-receptor type 12 (Homo sapiens) (UniProt Q05209); assay: NVS_ENZ_hPTPN12: NovaScreen (NVS) Enzymatic Assay for human Protein Tyrosine Phosphatase Non-receptor Type 12 (PTPN12) (AID 2283204)
# Tyrosine-protein phosphatase non-receptor type 12 (Homo sapiens), sequence (Q05209 whole entry, looked up): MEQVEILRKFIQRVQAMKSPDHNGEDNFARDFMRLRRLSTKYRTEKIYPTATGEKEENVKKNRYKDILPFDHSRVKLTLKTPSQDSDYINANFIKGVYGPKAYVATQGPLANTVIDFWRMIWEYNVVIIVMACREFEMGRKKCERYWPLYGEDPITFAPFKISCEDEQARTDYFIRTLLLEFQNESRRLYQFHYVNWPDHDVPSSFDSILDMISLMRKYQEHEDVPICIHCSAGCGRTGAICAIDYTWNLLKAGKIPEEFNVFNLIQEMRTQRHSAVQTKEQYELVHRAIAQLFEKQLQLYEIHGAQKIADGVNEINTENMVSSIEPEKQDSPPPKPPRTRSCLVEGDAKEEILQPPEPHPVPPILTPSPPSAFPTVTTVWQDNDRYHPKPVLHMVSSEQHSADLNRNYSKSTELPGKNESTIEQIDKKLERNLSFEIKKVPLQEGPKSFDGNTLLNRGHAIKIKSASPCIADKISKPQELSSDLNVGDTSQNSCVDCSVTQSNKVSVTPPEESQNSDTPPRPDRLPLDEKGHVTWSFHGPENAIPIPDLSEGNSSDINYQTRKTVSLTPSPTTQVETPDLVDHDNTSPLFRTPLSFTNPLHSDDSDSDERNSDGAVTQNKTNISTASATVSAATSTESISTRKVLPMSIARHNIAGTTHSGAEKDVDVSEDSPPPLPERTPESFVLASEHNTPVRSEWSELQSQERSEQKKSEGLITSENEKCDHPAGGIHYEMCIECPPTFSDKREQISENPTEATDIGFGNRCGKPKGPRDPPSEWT
# Summary of the method: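 Single-concentration duplicates (25 uM) preceded singleton concentration-response up to 50 uM for chemicals passing threshold. Cell-free recombinant PTPN12 activity was read 1.33 h after dosing via fluorescence after mobility-shift separation; loss of signal versus DMSO.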
# [4] = target: Tyrosine-protein phosphatase non-receptor type 13 (Homo sapiens) (UniProt Q12923); assay: NVS_ENZ_hPTPN13: NovaScreen (NVS) Enzymatic Assay for human Protein Tyrosine Phosphatase Non-receptor Type 13 (PTPN13) (AID 2283205)
# Tyrosine-protein phosphatase non-receptor type 13 (Homo sapiens), sequence (Q12923 whole entry, looked up): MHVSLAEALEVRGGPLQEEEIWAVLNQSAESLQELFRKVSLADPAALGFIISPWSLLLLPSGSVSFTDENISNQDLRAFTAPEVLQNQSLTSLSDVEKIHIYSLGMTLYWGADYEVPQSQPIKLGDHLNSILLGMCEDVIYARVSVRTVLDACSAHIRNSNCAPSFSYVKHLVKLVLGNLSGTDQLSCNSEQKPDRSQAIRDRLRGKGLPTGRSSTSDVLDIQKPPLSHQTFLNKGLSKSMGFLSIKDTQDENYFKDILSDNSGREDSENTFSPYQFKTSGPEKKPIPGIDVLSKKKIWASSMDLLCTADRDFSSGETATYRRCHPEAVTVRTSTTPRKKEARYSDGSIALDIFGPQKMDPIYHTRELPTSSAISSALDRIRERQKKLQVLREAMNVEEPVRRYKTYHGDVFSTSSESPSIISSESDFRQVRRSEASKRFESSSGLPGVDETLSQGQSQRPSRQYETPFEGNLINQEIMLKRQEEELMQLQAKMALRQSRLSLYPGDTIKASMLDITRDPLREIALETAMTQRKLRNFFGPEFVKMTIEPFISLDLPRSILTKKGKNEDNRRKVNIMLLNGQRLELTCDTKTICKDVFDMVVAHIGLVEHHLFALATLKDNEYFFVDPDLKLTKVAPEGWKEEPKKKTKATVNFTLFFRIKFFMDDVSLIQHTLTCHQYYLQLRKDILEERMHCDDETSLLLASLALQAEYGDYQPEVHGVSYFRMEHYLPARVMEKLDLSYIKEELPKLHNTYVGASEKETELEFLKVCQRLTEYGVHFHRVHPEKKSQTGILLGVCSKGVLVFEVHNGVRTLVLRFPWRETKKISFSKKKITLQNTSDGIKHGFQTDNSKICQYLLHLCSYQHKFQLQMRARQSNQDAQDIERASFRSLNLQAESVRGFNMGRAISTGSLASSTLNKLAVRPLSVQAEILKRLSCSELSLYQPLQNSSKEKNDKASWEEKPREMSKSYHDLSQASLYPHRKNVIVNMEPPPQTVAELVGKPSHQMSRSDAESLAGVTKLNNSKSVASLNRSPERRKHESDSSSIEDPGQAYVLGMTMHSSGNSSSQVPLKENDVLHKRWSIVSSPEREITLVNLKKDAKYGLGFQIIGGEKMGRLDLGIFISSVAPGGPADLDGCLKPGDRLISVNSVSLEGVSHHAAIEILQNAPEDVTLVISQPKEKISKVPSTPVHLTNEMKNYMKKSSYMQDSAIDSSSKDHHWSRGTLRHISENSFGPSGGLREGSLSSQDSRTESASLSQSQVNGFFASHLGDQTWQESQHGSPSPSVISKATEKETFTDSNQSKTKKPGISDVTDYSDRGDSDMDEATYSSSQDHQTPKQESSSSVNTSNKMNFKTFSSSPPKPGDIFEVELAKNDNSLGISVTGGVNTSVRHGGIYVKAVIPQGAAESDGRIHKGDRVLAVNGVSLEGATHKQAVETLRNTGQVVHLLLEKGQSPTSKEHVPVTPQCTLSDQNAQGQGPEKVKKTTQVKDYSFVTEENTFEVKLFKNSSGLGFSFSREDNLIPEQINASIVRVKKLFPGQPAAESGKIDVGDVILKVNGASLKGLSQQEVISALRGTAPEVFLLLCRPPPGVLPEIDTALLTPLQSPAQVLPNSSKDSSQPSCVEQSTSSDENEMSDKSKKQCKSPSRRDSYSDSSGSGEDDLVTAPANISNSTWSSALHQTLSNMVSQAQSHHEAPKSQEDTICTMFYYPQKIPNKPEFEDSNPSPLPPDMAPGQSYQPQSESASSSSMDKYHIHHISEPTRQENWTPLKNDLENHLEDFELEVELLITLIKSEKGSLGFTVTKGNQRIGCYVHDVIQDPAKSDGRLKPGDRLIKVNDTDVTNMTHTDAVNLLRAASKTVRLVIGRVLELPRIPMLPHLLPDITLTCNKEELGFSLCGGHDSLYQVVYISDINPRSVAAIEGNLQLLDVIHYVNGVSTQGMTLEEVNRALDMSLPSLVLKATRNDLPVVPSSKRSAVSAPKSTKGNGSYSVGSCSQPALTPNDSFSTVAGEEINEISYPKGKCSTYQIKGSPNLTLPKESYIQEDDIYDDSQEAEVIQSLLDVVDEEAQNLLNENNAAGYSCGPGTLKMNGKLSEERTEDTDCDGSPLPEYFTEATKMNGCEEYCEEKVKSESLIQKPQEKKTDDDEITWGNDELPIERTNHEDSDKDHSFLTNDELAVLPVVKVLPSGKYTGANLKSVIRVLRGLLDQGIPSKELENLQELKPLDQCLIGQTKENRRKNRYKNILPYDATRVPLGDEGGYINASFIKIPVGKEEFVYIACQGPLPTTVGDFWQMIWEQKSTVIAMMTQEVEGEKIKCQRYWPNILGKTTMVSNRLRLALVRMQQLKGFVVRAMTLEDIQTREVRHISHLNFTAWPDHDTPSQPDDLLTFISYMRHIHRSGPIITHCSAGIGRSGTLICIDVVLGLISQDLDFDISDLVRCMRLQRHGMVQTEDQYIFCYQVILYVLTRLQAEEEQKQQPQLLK
# Summary of the method: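 Cell-free assay of recombinant human PTPN13 with a fluorescent substrate, product separated by electrophoretic mobility shift and read 0.5 h after dosing. Primary screen at 25 uM in duplicate, then concentration-response up to 50 uM. Loss of signal fitted against DMSO.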
# [5] = target: Serine/threonine-protein phosphatase PP1-alpha catalytic subunit (Homo sapiens) (UniProt P62136); assay: NVS_ENZ_hPPP1CA: NovaScreen (NVS) Enzymatic Assay for human Protein Phosphatase 1 Aatalytic subunit Alpha (PPP1CA) (AID 2283200)
# Serine/threonine-protein phosphatase PP1-alpha catalytic subunit (Homo sapiens), sequence (P62136 whole entry, looked up): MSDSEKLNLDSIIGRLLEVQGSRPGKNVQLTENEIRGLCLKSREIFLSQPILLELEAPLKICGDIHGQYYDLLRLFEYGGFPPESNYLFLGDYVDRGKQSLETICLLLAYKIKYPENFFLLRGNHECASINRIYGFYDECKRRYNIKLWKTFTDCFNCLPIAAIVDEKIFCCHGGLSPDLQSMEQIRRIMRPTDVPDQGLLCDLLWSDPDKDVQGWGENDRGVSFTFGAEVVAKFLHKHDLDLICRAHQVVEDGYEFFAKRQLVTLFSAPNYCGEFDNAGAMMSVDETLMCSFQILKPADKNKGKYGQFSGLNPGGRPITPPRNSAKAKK
# Description: NVS_ENZ_hPPP1CA is a biochemical, single-readout assay that uses extracted gene-proteins in a cell-free assay. Measurements were taken 1.33 hours after chemical dosing in a 384-well plate.NVS_ENZ_hPPP1CA is one of one assay component(s) measured or calculated from the NVS_ENZ_hPPP1CA assay. It is designed to make measurements of enzyme activity, a form of enzyme reporter, as detected with fluorescence intensity signals by Fluorescence and electrophoretic mobility shift technology.Data from the assay component NVS_ENZ_hPPP1CA was analyzed into 1 assay endpoint. This assay endpoint, NVS_ENZ_hPPP1CA, was analyzed in the positive analysis fitting direction relative to DMSO as the negative control and baseline of activity. Using a type of enzyme reporter, loss-of-signal activity can be used to understand changes in the enzymatic activity as they relate to the gene PPP1CA. Furthermore, this assay endpoint can be referred to as a primary readout, because this assay has produced multiple assay endpoints where this one serves a enzymatic activity function. To generalize the intended target to other relatable targets, this assay endpoint is annotated to the phosphatase intended target family, where the subfamily is serine/threonine phosphatase. […]
# [6] = target: Tyrosine-protein phosphatase non-receptor type 14 (Homo sapiens) (UniProt Q15678); assay: NVS_ENZ_hPTPN14: NovaScreen (NVS) Enzymatic Assay for human Protein Tyrosine Phosphatase Non-receptor Type 14 (PTPN14) (AID 2283206)
# Summary of the method: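 Cell-free recombinant human PTPN14 with fluorescent substrate, read 0.5 h after dosing by fluorescence and electrophoretic mobility shift separating substrate from product. Primary screen at 25 uM in duplicate; hits run to 50 uM maximum; loss of signal versus DMSO.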
# [7] = target: human Protein Tyrosine Phosphatase Receptor Type B (PTPRB), PTPRB (gene 5787) (UniProt P23467); assay: NVS_ENZ_hPTPRB: NovaScreen (NVS) Enzymatic Assay for human Protein Tyrosine Phosphatase Receptor Type B (PTPRB) (AID 2283211)
# Summary of the method: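 Recombinant human PTPRB with a fluorescent substrate, product separated by electrophoretic mobility shift; read 1 h after dosing. Primary screen in duplicate at 25 uM; actives then retested in concentration series; loss of signal versus DMSO.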
smiles,measurement,setting,value
CC(=O)[O][Hg][c]1ccccc1,outcome,[1],inactive
same,AC50,[2],9.68 µM (active)
same,AC50,[3],16 µM (active)
same,AC50,[4],5.38 µM (active)
CCC(C)(C)c1ccc(O)c(C(C)(C)CC)c1,outcome,[5],inactive
O=C(Nc1ccc2[nH]ccc2c1)c1cc2cc(F)ccc2n1Cc1cccc(F)c1,outcome,[2],inactive
CCOC(=O)Nc1cccc(OC(=O)Nc2ccccc2)c1,outcome,[3],inactive
CC(C)(c1ccccc1)c1ccc(O)c(C(C)(C)c2ccccc2)c1,outcome,[4],inactive
ClC1(Cl)C2(Cl)C3(Cl)C4(Cl)C(Cl)(Cl)C5(Cl)C3(Cl)C1(Cl)C5(Cl)C24Cl (stereo not given),outcome,[6],inactive
O=c1[nH]c(=O)[nH]c(=O)[nH]1,outcome,[7],inactive

# Reference: PubChem BioAssay (EPA / NIEHS)
